Molecular target: Short transient receptor potential channel 4 (Mus musculus) (UniProt Q9QUQ5)
Assay: mouse TRPC4 blockers, membrane potential readout – cell-based, HEK293 TRPC4/mu-opioid, concentration-response, set 2, selectivity assay for TRPC6 selective inhibitor project, SAR follow-up (AID 504866)
Conditions: DAMGO, membrane potential dye; series mostly up to 20 µM; ratio, lower = inhibition: at the top concentration;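 active means compound cutting the TRPC4 channel signal by more than 30% at some tested dose, with a fitted dose response curve; inactive means no inhibition at any dose, or no curve fitted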

Short transient receptor potential channel 4 (Mus musculus), sequence (Q9QUQ5 whole entry, looked up): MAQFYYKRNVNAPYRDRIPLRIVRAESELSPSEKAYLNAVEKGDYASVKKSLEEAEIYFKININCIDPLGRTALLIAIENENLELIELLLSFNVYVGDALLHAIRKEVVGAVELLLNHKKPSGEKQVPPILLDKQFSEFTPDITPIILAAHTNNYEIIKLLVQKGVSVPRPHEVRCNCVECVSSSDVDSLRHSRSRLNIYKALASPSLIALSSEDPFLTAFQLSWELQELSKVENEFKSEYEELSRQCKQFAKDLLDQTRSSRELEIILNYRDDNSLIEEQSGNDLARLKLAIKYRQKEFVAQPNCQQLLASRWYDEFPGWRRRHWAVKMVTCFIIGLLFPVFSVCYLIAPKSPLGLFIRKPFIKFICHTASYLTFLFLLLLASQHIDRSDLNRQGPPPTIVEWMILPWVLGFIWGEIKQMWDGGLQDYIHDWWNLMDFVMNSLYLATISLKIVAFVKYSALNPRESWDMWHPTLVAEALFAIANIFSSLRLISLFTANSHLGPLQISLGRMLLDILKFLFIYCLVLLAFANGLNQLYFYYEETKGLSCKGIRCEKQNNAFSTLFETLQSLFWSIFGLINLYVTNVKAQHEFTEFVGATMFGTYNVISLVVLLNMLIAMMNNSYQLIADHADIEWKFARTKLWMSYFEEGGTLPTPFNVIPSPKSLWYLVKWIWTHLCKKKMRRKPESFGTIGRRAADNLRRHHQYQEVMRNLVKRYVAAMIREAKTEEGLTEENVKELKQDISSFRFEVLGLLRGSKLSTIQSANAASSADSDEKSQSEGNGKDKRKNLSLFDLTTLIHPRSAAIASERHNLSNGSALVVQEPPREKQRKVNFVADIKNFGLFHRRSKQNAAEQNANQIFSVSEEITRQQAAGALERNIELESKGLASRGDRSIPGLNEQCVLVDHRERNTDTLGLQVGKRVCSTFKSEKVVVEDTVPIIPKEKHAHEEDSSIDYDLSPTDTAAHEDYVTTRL

ratio, lower = inhibition, inactive:
CN1CCN(Cc2ccc3nsnc3c2)CC1CCO (stereo unspecified) 52.5
O=S(=O)(Cc1cc(N2CCOCC2)nc(-c2ccccn2)n1)c1ccccc1 47.2
Clc1ccc(SCc2cc(N3CCCCC3)nc(-c3ccccn3)n2)cc1 46.9
OCCC1CN(Cc2ccc3nsnc3c2)CCN1C1CCCC1 (stereo unspecified) 28.4
Cc1ccccc1CN1CCN(Cc2ccc3nsnc3c2)CC1CCO (stereo unspecified) 24.7
CC(C)CCN1CCN(Cc2ccc3nsnc3c2)CC1CCO (stereo unspecified) 31.2
CN1CCC(N2CCN(Cc3ccc4nsnc4c3)CC2CCO)CC1 (stereo unspecified) 51
Cc1cccc(CN2CCN(Cc3ccc4nsnc4c3)CC2CCO)n1 (stereo unspecified) 30.4
O=S(=O)(Cc1cc(N2CCN(c3ccccc3)CC2)nc(-c2ccccn2)n1)c1ccccc1 44.3
OCCC1CN(Cc2ccc3nsnc3c2)CCN1CCCc1ccccc1 (stereo unspecified) 10.8
CSCc1cc(N(C)c2ccccc2)nc(-c2ccccn2)n1 34
CC(C)CN1CCN(Cc2ccc3nsnc3c2)CC1CCO (stereo unspecified) 39
Cc1ccc(C)c(N2CCN(C(=O)c3ccc4nsnc4c3)CC2)c1 39.7
CSCc1cc(N2CCOCC2)nc(-c2ccccn2)n1 49.2
CC(C)N1CCN(Cc2ccc3nsnc3c2)CC1CCO (stereo unspecified) 46.1
CC(C)N1CCC(N2CCN(Cc3ccc4nsnc4c3)CC2CCO)CC1 (stereo unspecified) 43
